Measurements as given in ChEMBL document CHEMBL3433997, “St. Jude Leishmania screening dataset” (2016).

Assays:
Format in all cases: functional
[1] = biological target: Solute carrier family 2, facilitated glucose transporter member 1 (Homo sapiens) (UniProt P11166); experiment: ST_JUDE_LEISH: Cytotoxicity at 2uM final concentration against transgenic Leishmania Mexicana promastigotes LmGLUT1 that are glucose transport deficient and complemented with the human glucose transporter GLUT1. Activity is measured by DNA content using SYBR green in vitro
Sequence of Solute carrier family 2, facilitated glucose transporter member 1 (Homo sapiens) (P11166 whole entry): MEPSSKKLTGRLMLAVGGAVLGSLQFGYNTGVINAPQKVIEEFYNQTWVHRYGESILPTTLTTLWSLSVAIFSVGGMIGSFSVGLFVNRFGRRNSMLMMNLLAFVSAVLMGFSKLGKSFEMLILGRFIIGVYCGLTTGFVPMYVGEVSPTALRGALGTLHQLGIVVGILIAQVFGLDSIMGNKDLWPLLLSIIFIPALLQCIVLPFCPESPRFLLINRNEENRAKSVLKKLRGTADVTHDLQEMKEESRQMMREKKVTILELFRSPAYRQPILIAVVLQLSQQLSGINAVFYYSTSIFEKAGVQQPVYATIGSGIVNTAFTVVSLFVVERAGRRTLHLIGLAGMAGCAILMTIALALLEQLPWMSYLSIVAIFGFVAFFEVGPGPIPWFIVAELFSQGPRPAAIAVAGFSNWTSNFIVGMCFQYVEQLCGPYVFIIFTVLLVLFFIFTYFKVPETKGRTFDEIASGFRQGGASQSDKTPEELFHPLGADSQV

[2] = biological target: Hexose transporter 1 (Plasmodium falciparum) (UniProt O97467); experiment: ST_JUDE_LEISH: Cytotoxicity at 2uM final concentration against transgenic Leishmania Mexicana promastigotes LmPfHT that are glucose transport deficient and complemented with the Plasmodium falciparum hexose transporter. Activity is measured by DNA content using SYBR green in vitro
[3] = biological target: Glucose transporter (Leishmania mexicana) (UniProt O61059); experiment: ST_JUDE_LEISH: Cytotoxicity at 2uM final concentration against transgenic Leishmania Mexicana promastigotes LmGT2 that are glucose transport deficient and complemented with the L. Mexicana glucose transporter 2. Activity is measured by DNA content using SYBR green in vitro

Row | SMILES | inhibition [1] [%] | inhibition [2] [%] | inhibition [3] [%]
1 | O=C(/C=C/c1ccc(Cl)cc1)Nc1ccc2nc(CN3CCCC3)ccc2c1 | 5.3 | 6.73 | 5.54
2 | CN1CCN(c2ccc(Nc3ncc([N+](=O)[O-])c(Nc4ccccc4O)n3)cc2)CC1 | 2.1 | 3.83 | 1.84
3 | CCN(CC)Cc1ccc2c(=O)cc(CCc3cccc(F)c3F)n(CC(=O)N(Cc3ccc(-c4ccc(C(F)(F)F)cc4)cc3)C(C)C)c2c1 | 1.44 | 2 | -0.21
4 | COc1ccc(-c2nc(NCc3ccccc3)c3cc(OC)c(OC)cc3n2)cc1 | 10.8 | 12.1 | 4.38
5 | COc1cc(F)c2ncc(Cl)c([C@H](O)CN3CCC(NCc4ccc5c(n4)NC(=O)CO5)CC3)c2c1 | -1.35 | 0.88 | 0.03
6 | CCN(CCCN1CCCCC1)c1cc(C)nc(Nc2ccc(Cl)cc2C)n1 | 1.07 | 1.21 | 1.9
7 | N#Cc1ccc(CN2CCC(NC(=O)c3ccc(-c4nnc(-c5cccc6ccccc56)o4)cc3)CC2)cc1 | 4.73 | 2.48 | -1.38
8 | COc1ccc2c(NN=Cc3ccccc3)ccnc2c1 | 1.36 | -2.08 | -1.04
9 | Cc1cc(N(C)C2CCN(CC3CCCCC3)C2)nc(Nc2ccc(Cl)cc2)n1 (configuration not stated) | 7.35 | 5.97 | 4.28
10 | Cc1cc(C)n(Cc2ccc(C(=O)NCC3CCCCC3)cc2)n1 | 4.03 | 2.07 | 2.61
11 | Cn1nc(-c2ccc(NC(=O)Nc3cc(C(F)(F)F)ccc3F)c(F)c2)c2cnc(NCCCn3ccnc3)nc21 | -0.19 | -1.5 | 0.5
12 | Cc1cccc2nc(-c3cccc(-c4cccc(NC(=O)Cc5c[nH]cn5)c4)c3)[nH]c12 | 1.54 | 2.27 | 2.94
13 | SC(=Nc1ccc2c(c1)OCCO2)NN=Cc1ccccn1 | -0.28 | -0.16 | 8.54
14 | COc1cc2c(cc1OC)C(C)(C)CN1Cc3c(c(CO)c(OC)c(OC)c3OC)CC21 (configuration not stated) | 4.54 | 3.72 | 4.31
15 | Cc1cccc2nc(-c3cccc(-c4ccc(NC(=O)Cc5c[nH]cn5)cc4)c3)[nH]c12 | -1.66 | -0.73 | -0.58
16 | Nc1cccc(CNCc2cccc(-c3cccc(-c4nc5cc(C(F)(F)F)ccc5[nH]4)c3)c2)c1 | 1.23 | -0.22 | 1.43
17 | Nc1nc(N)c2cc(S(=O)(=O)c3ccc4ccccc4c3)ccc2n1 | 10.7 | 18.4 | 8.89
18 | O=C(NCC1CCN(Cc2ccc3c(c2)OCCO3)C1)c1cc(-c2cccc(C(F)(F)F)c2)cs1 (configuration not stated) | -2.67 | -0.91 | 2.27
19 | CCCCCCOc1ccc(C(=O)N[C@H]2CCN(CCCCCNC(=O)/C=C/c3ccc(Cl)c(Cl)c3)C2)cc1 | 0.31 | -0.9 | 1.12
20 | COc1cccc(-c2nn(C)c3sc(C(=O)NCCN4CCN(c5ccccc5F)CC4)cc23)c1 | -0.88 | 2.01 | 0.29
21 | COc1ccc(CNCc2ccc(-c3cccc(-c4nc5cc(F)ccc5[nH]4)c3)cc2)cc1 | 1.04 | 4.45 | -2.49
22 | CC(C)CN1C(=O)C(c2ccc(F)c(F)c2)=C(O)C1c1ccccc1 (configuration not stated) | 1.97 | 4.04 | -7.87
23 | CC(NCCC1CCC(NC(=O)N[C@H](C)C(O)(c2ccccc2)c2ccccc2)CC1)c1cccc2ccccc12 (some centres not stated) | 16.8 | 16.2 | 13.4
24 | COc1ccc(CNC2CCN(C)CC2)cc1-c1cccc(S(=O)(=O)NCc2ccccc2)c1 | 1.72 | 1.62 | 0.24
25 | N=C(N)NC(=O)Nc1ccc(Cl)c(C(F)(F)F)c1 | 1.17 | 2.97 | 1.44

Row | SMILES | inhibition [1] [%] | inhibition [2] [%] | inhibition [3] [%]
26 | O=C(Nc1cccc(C(F)(F)F)c1)N1CCOC(CCN2CCC(c3ccccc3)CC2)(c2ccc(Cl)c(Cl)c2)C1 (configuration not stated) | 1.69 | 1.44 | 0.72
27 | COc1cc(Nc2nccc(N3CCC(NC(=O)Nc4cc(C)ccc4C)C3)n2)cc(OC)c1OC (configuration not stated) | 1.64 | 1.62 | 2.46
28 | O=C(Nc1ccc(C(=O)Oc2cccc3ccccc23)cc1)N[C@@H](Cc1ccc(O)cc1)C(=O)NC1CCN(Cc2ccc(O)cc2)C1 (some centres not stated) | 20.6 | 17.7 | 17.4
29 | CC(C)n1ncc2c(C(=O)N3CCCCCC3)cc(-c3ccccc3)nc21 | -0.35 | -0.92 | -5.3
30 | COc1cc2nccc(Nc3cc(C)cc(O)c3)c2cc1OC | 2.64 | 3.99 | 0.8
31 | N=C(N)NC(=O)Nc1cc(Cl)c(F)c(Cl)c1 | 3.91 | 4.24 | 0.63
32 | CCCNc1ccc(-c2cc(C(N)=O)c3[nH]cc(C4CCN(S(=O)(=O)CC)CC4)c3c2)cn1 | 3.86 | 6.54 | 3.64
33 | CCOc1c(CNCCCNc2cc(O)c3ccccc3n2)cc(Br)cc1OC | 7.77 | 4.37 | 6.38
34 | O=C(Nc1ccc(F)cc1)c1cnc(N2CCN(c3ccncc3)CC2)c(Cl)c1 | 16 | 10.4 | 3.86
35 | c1ccc2c(CNc3ccnc(NCc4cccc5ccccc45)n3)cccc2c1 | 9.83 | 5.69 | 7
36 | CNC(=O)CC(=O)NCCc1ccc(Cl)cc1 | -0.63 | 1.17 | 0.06
37 | O=S(=O)(Nc1ccc(-c2ccc(CN3CCCC3)cc2)cc1)c1cccc2cccnc12 | 78 | 85.2 | 71.7
38 | C[C@@H](CC1CCCCC1)OC(=O)N(C)[C@H]1CCN(C#N)C1 | 14 | 8.54 | 8.86
39 | COC(=O)[C@@H](NC(=O)[C@@H](Nc1ccc(C#N)c2ccccc12)C(C)(C)C)c1ccc(O)cc1 | 2.65 | 1.12 | 0.19
40 | CCCOc1ccc(C(=O)Nc2nonc2-c2ccc(OC)c(OC)c2)cc1 | 8.69 | 7.86 | 5.89
41 | NC(=O)c1ccccc1OCC(=O)Nc1cccc(-c2ccc(-c3nc4ccccc4[nH]3)cc2)c1 | 8.01 | 6.11 | 2.43
42 | O=C(Nc1ccncc1)c1cc(C(=O)Nc2ccncc2)cc([N+](=O)[O-])c1 | -0.17 | -3.19 | -0.41
43 | COc1cc(O)c2c(=O)c(OC)c(-c3cccc(Cl)c3OC3O[C@H](CO)[C@@H](O)[C@H](O)[C@H]3O)oc2c1OC (some centres not stated) | 5.21 | 4.48 | 4.54
44 | O=C(NC1CC1)c1ccc(N2CCC(Cc3ccccc3)CC2)nc1 | 3.46 | 4.8 | -1.16
45 | c1cc(-c2ccc(CNC3CCOCC3)cc2)cc(-c2nc3ccccc3[nH]2)c1 | -0.19 | 1.26 | -2.46
46 | O=c1[nH]ccc2nc(N[C@@H]3CCNC3)nc(Nc3cccc(S(=O)(=O)N4CCOCC4)c3)c12 | 2.94 | 3.93 | 0.85
47 | Nc1ncc(-c2ccccc2)cc1-c1cccc2ncccc12 | 7.53 | 9.12 | 6.36
48 | Clc1ccc(-c2csc3ncnc(Cl)c23)cc1 | 4.6 | 0.54 | 4.02
49 | CO/C(=C/C=C/c1cc2cc(Cl)c(Cl)cc2[nH]1)C(=O)NC1CC(C)(C)N(C)C(C)(C)C1 | 2.45 | 0.74 | -0.41
